Test results taken from PubChem BioAssay.
Where “and” joins values, the source holds several entries; their conditions need not be identical. Equal entries are not always repeated. Calls of active or inactive are those of the source. Cut-off read from the data, not from the text of the source, unless noted: active = parasite load remaining mostly below about 12% (no sharp cut-off); inactive = mostly above about 10%.

Columns and labels:
[1] = P. berghei load reduction in hepatocytes – cell-based, HepG2, luciferase luminescence, HepG2 viability, primary screen (AID 624349);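 note: 100% = mean of DMSO negative control wells on the same plate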; conditions: P. berghei liver stage in HepG2, luciferase luminescence, concentration not given here; parasite load remaining: stronger effect = lower value; viability: measured here: HepG2 viability without parasites
[2] = Wnt pathway potentiators raising nuclear beta-catenin – imaging, WNT3A-conditioned medium, mouse C2C12, NPC library, primary screen (AID 1117326; in the data active = nuclear beta-catenin stimulation mostly above about 4.2%, no sharp cut-off; inactive = mostly below about 10%; note: reference of the scale not given here); conditions: stronger effect = higher value
[3] = stimulators of insulin release from INS-1E, primary screen, cell-based, 5 mM glucose, NPC library (AID 1117329;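 active = compound raises insulin release from rat beta cells at 5 mM glucose, no numeric limit stated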; note: reference of the scale not given here); conditions: rat INS-1E insulin secretion, at 10 µM, stronger effect = higher value
[4] = growth inhibition of GSK3B-pretreated HCT116 cells – cell-based, CellTiter-Glo, 0.2 to 20 µM (AID 1117336;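 active = compounds lowering colon cancer cell viability after pretreatment blocking the GSK3B kinase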); conditions: HCT116 viability after GSK3B inhibitor, at 20 µM, stronger effect = higher value
[5] = inhibition of endothelial tube formation, primary screen, imaging, VEGF stimulated, CD31 staining, tube area, NPC library (AID 1117340;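 active = compound that reduces growth-factor-driven endothelial tube area in a mixed cell culture, no cutoff stated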); conditions: VEGF-stimulated ADSC/ECFC co-culture, at 10 µM, stronger effect = higher value
[6] = GLP1 release stimulators, primary, NCI-H716, NPC library (AID 1117341;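 active = compound raises GLP1 secretion from the human gut endocrine cells, with no numeric limit stated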; note: reference of the scale not given here); conditions: NCI-H716 cells, at 10 µM, stronger effect = higher value
[7] = HCT116 colon cancer cell growth inhibition, primary screen, CellTiter-Glo luminescence, NPC library (AID 1117342;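 active = compounds that lower survival of HCT116 colon cancer cells in the luminescence readout, no numeric limit stated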); conditions: at 20 µM (top of the series)
[8] = reduced SW480 viability measured with CellTiter-Glo, NPC library, primary (AID 1117343;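 active = compounds that lower viability of the colon cancer cells in the luminescence readout, with no numeric limit stated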); conditions: CellTiter-Glo luminescence; at 20 µM (top of the series)
[9] = NPC library primary testing for decreased DLD-1 cell viability via CellTiter-Glo (AID 1117346;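 active = compounds that lower survival of DLD-1 colon cancer cells in the luminescence readout, no cutoff given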); conditions: DLD-1 viability, CellTiter-Glo luminescence; at 20 µM (top of the series)
[10] = target: 6-phosphogluconate dehydrogenase, decarboxylating (Homo sapiens) (UniProt P52209); experiment: inhibition of human phosphogluconate dehydrogenase – biochemical, recombinant enzyme, NADPH absorbance, primary screen (AID 1159550;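 active = at least 20% inhibition of 6-phosphogluconate dehydrogenase activity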); conditions: recombinant 6PGD, NADPH absorbance 341 nm; at 10 µM; stronger effect = higher value
Chain of 6-phosphogluconate dehydrogenase, decarboxylating (Homo sapiens) (P52209 whole entry, looked up): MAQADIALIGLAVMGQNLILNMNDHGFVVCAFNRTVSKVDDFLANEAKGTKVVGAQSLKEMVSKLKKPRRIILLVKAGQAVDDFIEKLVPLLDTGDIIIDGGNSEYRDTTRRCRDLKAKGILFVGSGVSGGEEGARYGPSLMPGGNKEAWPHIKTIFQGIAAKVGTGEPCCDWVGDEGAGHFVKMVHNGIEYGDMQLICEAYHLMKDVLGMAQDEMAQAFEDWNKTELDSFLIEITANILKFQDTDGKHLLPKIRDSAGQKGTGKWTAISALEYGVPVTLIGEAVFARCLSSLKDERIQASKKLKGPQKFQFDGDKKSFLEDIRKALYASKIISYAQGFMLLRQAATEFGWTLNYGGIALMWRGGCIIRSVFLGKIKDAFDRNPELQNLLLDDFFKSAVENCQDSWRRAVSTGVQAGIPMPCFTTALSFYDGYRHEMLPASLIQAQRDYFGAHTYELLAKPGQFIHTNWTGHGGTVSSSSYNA

Compound	parasite load remaining [1]	viability [1]	nuclear beta-catenin stimulation ([2]; at 10 µM)	nuclear beta-catenin stimulation ([2]; stimulation, at 2 µM) [%]	insulin secretion stimulation [3]	viability decrease [4]	tube area decrease [5]	GLP1 secretion stimulation [6]	inhibition of viability [7]	viability decrease (inhibition) [8]	viability decrease (inhibition) [9]	inhibition [10]
O=C(O)c1ccccc1C(=O)Nc1ccc(S(=O)(=O)Nc2nccs2)cc1	89% (inactive) and 53.5% (inactive) and 22.8% (inactive)	103% and 81.4% and 87.5%	0.8% (inactive)	0.7	-2.1% (inactive)	-13.1% (inactive)	3.3% (inactive)	1.4% (inactive)	-16.3% (inactive)	20.3% (inactive)	-5.15% (inactive)	5.34% (inactive)
Nc1ccc(C(=O)NCC(=O)O)cc1	103% (inactive) and 157% (inactive) and 40.5% (inactive)	101% and 82% and 89.7%	0.5% (inactive)	1.4	-1.1% (inactive)	-2.9% (inactive)	-2.1% (inactive)	2.6% (inactive)	-15.3% (inactive)	36.1% (inactive)	4.3% (inactive)	-8.81% (inactive)
Oc1c(Br)cc(Br)c2cccnc12	81.4% (inactive)	68.8%	4.7% (inactive)	0.1	2.4% (inactive)	113% (active)	108% (active)	4.3% (inactive)	96.7% (active)	153% (active)	99.7% (active)	4.35% (inactive)
Nc1ncnc2c1ncn2[C@@H]1O[C@H](CO)[C@@H](O)[C@H]1O	102% (inactive) and 72.2% (inactive)	77.4% and 98.9%	10.9% (inactive)	1.8	2.7% (inactive)	41.9% (inactive)	30.3% (inactive)	-0.1% (inactive)	33.7% (inactive)	27% (inactive)	19.1% (inactive)	2.2% (inactive)
NC(N)=N/N=C/c1c(Cl)cccc1Cl	15.7% (inactive) and 61% (inactive) and 36.4% (inactive)	48.5% and 89.8% and 102%	-0.1% (inactive)	-1.1	-0.5% (inactive)	60% (active)	18.2% (inactive)	2.1% (inactive)	80.7% (active)	99.6% (active)	45.4% (inactive)	14% (inactive)
CN1C(C)(C)CCCC1(C)C	91.5% (inactive) and 53.1% (inactive)	99.3% and 92.2%	1.1% (inactive)	0.5	0.8% (inactive)	23.2% (inactive)	2.5% (inactive)	-2.3% (inactive)	-1.5% (inactive)	-25.5% (inactive)	-10.7% (inactive)	2.01% (inactive)
CCCCN(CCCC)CCCOC(=O)c1ccc(N)cc1	67.1% (inactive) and 96% (inactive) and 39.6% (inactive)	98.6% and 79.9% and 102%	0.5% (inactive)	1.7	0.7% (inactive)	-47.6% (inactive)	18.7% (inactive)	0.7% (inactive)	15% (inactive)	21.3% (inactive)	-4.6% (inactive)	-3.82% (inactive)
C[C@]12CC[C@@H]3c4ccc(O)cc4CC[C@H]3[C@@H]1C[C@@H](O)[C@@H]2O	68.5% (inactive) and 32.3% (inactive)	70% and 67.5%	4.3% (inactive)	3	2% (inactive)	11.1% (inactive)	-3.9% (inactive)	12.5% (inactive)	4.67% (inactive)	25.1% (inactive)	-13.7% (inactive)	-14.5% (inactive)
CC1=C(C(=O)O)N2C(=O)[C@@H](NC(=O)[C@H](N)c3ccc(O)cc3)[C@H]2SC1	116% (inactive) and 83.6% (inactive)	96.4% and 77.7%	1.8% (inactive)	3.3	-0.5% (inactive)	-2.2% (inactive)	-4.7% (inactive)	-0.3% (inactive)	7.3% (inactive)	7.8% (inactive)	7.3% (inactive)	-1.37% (inactive)
C=CCSCC1Nc2cc(Cl)c(S(N)(=O)=O)cc2S(=O)(=O)N1 (stereo not drawn)	134% (inactive) and 105% (inactive) and 42.5% (inactive)	102% and 73.3% and 104%	0.3% (inactive)	0.6	-0.2% (inactive)	-11% (inactive)	-0.7% (inactive)	0.1% (inactive)	3.27% (inactive)	-6.2% (inactive)	1.8% (inactive)	5.8% (inactive)
CC(=O)Oc1cccc(O)c1	139% (inactive) and 53% (inactive)	92.8% and 100%	0.7% (inactive)	2	2.6% (inactive)	0.4% (inactive)	20.9% (inactive)	1.4% (inactive)	3.03% (inactive)	29.4% (inactive)	-7.4% (inactive)	8.3% (inactive)
O=C(NC(Cc1cc(=O)[nH]c2ccccc12)C(=O)O)c1ccc(Cl)cc1 (stereo not drawn)	149% (inactive) and 24.1% (inactive)	88.8% and 69%	-0.8% (inactive)	-1	2.6% (inactive)	-6.2% (inactive)	19.9% (inactive)	-0.3% (inactive)	3.17% (inactive)	22.7% (inactive)	-11.3% (inactive)	4.66% (inactive)
Nc1nc2c(c(=O)[nH]1)N(C=O)C(CNc1ccc(C(=O)N[C@@H](CCC(=O)O)C(=O)O)cc1)CN2 (stereo partly drawn)	101% (inactive) and 95.5% (inactive) and 64.5% (inactive)	96.6% and 70.1% and 99.2%	1.7% (inactive)	4.1	3.9% (inactive)	19.3% (inactive)	1.3% (inactive)	0.8% (inactive)	-11.6% (inactive)	24.4% (inactive)	-9.9% (inactive)	-1.29% (inactive)
Nc1ccc(C(=O)Oc2ccccc2)c(O)c1	67.6% (inactive)	172%	0.2% (inactive)	2.9	0.9% (inactive)	-26.7% (inactive)	4.5% (inactive)	0.7% (inactive)	3% (inactive)	-17.2% (inactive)	17.2% (inactive)	-7.23% (inactive)
Cc1cc(O)cc(C)c1Cl	69.1% (inactive) and 37.2% (inactive)	76.7% and 78.6%	-0.1% (inactive)	2	2% (inactive)	-11% (inactive)	-5.3% (inactive)	-2% (inactive)	18.1% (inactive)	28.5% (inactive)	9.3% (inactive)	0.336% (inactive)
O=C(O)c1ccccc1OP(=O)(O)O	79.1% (inactive) and 102% (inactive)	101% and 71.6%	0.8% (inactive)	2.9	0.8% (inactive)	-21.3% (inactive)	-18.8% (inactive)	1.7% (inactive)	1.07% (inactive)	6.6% (inactive)	-7.1% (inactive)	-2.26% (inactive)
Nc1ccc(S(=O)(=O)Nc2cnc3ccccc3n2)cc1	113% (inactive) and 43.6% (inactive)	98.9% and 97%	-0.3% (inactive)	0.7	1.2% (inactive)	21% (inactive)	-18.5% (inactive)	4.1% (inactive)	0.93% (inactive)	-1% (inactive)	-9.7% (inactive)	10.4% (inactive)
Nc1c2ccccc2nc2ccccc12	23.3% (inactive) and 22.9% (inactive)	78.7% and 67.3%	21.1% (inactive)	0.1	39.7% (active)	49.2% (active)	81.5% (active)	11.4% (inactive)	105% (active)	107% (active)	49% (active)	-6.58% (inactive)
O=C(COc1ccc(Cl)cc1)N1CCN(Cc2ccc3c(c2)OCO3)CC1	33.6% (inactive) and 155% (inactive) and 109% (inactive)	49.1% and 91.8% and 89.5%	1% (inactive)	-0.3	2.3% (inactive)	54% (active)	3.4% (inactive)	0.1% (inactive)	53.7% (active)	56.1% (active)	52.6% (active)	11.5% (inactive)
CN(C)CCOC(=O)C(c1ccccc1)C1(O)CCCC1 (stereo not drawn)	73.9% (inactive) and 104% (inactive) and 58% (inactive)	70.9% and 70% and 90.8%	0.3% (inactive)	1.3	0.2% (inactive)	-18% (inactive)	-3.4% (inactive)	-3.8% (inactive)	50.1% (active)	20.7% (inactive)	31.8% (inactive)	-0.0978% (inactive)
CC1(C)O[C@@H]2C[C@H]3[C@@H]4CCC5=CC(=O)CC[C@]5(C)[C@@]4(F)[C@@H](O)C[C@]3(C)[C@]2(C(=O)CCl)O1	116% (inactive)	97.4%	-0.6% (inactive)	0.3	-0.7% (inactive)	-39% (inactive)	10.2% (inactive)	-1.7% (inactive)	-4.27% (inactive)	9.4% (inactive)	-22.2% (inactive)	12.4% (inactive)
C[C@H](N)[C@H](O)c1cccc(O)c1	9.16% (inactive) and 99.4% (inactive) and 51.4% (inactive)	46.8% and 91.2% and 209%	-0.7% (inactive)	-0.1	-3.4% (inactive)	-13.4% (inactive)	12.1% (inactive)	-3.4% (inactive)	-3.1% (inactive)	37.4% (inactive)	1.5% (inactive)	13.9% (inactive)
Cc1ccnc(NS(=O)(=O)c2ccc(N)cc2)n1	74% (inactive) and 287% (inactive) and 42.8% (inactive)	92.3% and 68.7% and 98.8%	3.8% (inactive)	1.5	-0.3% (inactive)	9.35% (inactive)	-12.6% (inactive)	2.1% (inactive)	2.4% (inactive)	31.8% (inactive)	7.5% (inactive)	2.58% (inactive)
COc1ccc(NS(=O)(=O)c2ccc(N)cc2)nn1	118% (inactive) and 103% (inactive) and 48% (inactive)	101% and 69.5% and 83.6%	-1.8% (inactive)	2.2	0.2% (inactive)	-9.5% (inactive)	14% (inactive)	0.3% (inactive)	-7.97% (inactive)	2.4% (inactive)	-8.6% (inactive)	-7.32% (inactive)
